The record followed here is article PMC11006913.

Among the targets are HOXC10 (Homo sapiens, UniProt Q9NYD6 254-340, K271E); HOXD13 (Homo sapiens, UniProt P35453 263-343, T313A); ALX3 (Homo sapiens, UniProt O95076 139-225).
Holding throughout (experiment): PBM; 200 nM protein, PBS
Common to all, as to conditions: dsDNA, one strand shown

Assay [1] addresses MSX2 (Homo sapiens, UniProt P35548 130-214).
Assay [2] addresses MSX2 (Homo sapiens, UniProt P35548 130-214, F161Y).
A further assay deals with T1, SIX6 (Homo sapiens, UniProt O95475 114-200, L167V).
T1 sequence: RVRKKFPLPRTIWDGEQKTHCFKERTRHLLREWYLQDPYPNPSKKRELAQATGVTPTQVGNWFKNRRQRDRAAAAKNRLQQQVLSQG

The target of assay [3] is PROP1 (Homo sapiens, UniProt O75360 56-141).
Chain of PROP1 (Homo sapiens, UniProt O75360 56-141) (O75360 56-141): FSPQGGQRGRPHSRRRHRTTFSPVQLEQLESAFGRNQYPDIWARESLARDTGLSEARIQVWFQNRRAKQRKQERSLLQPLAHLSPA
Assay [4] addresses PROP1 (Homo sapiens, UniProt O75360 56-141, R99H).
The target of assay [5] is VAX1 (Homo sapiens, UniProt Q5SQQ9 86-172).
Chain of VAX1 (Homo sapiens, UniProt Q5SQQ9 86-172) (Q5SQQ9 86-172): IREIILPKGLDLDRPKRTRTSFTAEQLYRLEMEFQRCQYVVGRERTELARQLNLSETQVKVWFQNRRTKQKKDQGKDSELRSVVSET
For assay [6], the target named is PROP1 (Homo sapiens, UniProt O75360 56-141, F88S).
Chain of PROP1 (Homo sapiens, UniProt O75360 56-141, F88S) (O75360 56-141 F88S): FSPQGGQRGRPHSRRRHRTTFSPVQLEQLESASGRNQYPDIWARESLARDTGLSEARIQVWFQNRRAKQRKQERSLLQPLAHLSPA
In assay [7] the target is VAX1 (Homo sapiens, UniProt Q5SQQ9 86-172, T142I).
Chain of VAX1 (Homo sapiens, UniProt Q5SQQ9 86-172, T142I) (Q5SQQ9 86-172 T142I): as the sequence (Q5SQQ9 86-172) above, with T57I counted along it
Assay [8] addresses VAX1 (Homo sapiens, UniProt Q5SQQ9 86-172, K157R).
The next assay has as its target T2, PAX4 (Homo sapiens, UniProt O43316 9-242, F177Y).
T2 sequence: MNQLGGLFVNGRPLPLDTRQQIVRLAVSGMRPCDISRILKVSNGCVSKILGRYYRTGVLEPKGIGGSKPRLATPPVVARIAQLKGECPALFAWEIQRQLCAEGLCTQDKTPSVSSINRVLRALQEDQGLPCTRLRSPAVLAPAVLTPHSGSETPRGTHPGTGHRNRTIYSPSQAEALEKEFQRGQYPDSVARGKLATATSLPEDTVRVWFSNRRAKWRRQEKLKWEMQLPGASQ

A further assay deals with T3, NKX2-4 (Homo sapiens, UniProt Q9H2Z4 175-261, R246Q).
T3 sequence: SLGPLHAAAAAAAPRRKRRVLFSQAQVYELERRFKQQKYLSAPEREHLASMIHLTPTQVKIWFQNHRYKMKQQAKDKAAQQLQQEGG

Chain of PROP1 (Homo sapiens, UniProt O75360 56-141, R99H) (O75360 56-141 R99H): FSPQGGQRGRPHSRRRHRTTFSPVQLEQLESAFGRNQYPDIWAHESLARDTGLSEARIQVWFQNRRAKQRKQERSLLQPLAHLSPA
Chain of HOXC10 (Q9NYD6 254-340 K271E): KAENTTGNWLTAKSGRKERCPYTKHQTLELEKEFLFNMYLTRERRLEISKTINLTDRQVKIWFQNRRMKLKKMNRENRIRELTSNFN
Chain of MSX2 (Homo sapiens, UniProt P35548 130-214) (P35548 130-214): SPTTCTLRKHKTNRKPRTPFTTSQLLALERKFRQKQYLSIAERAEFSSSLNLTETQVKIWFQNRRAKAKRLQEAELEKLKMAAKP
Chain of MSX2 (Homo sapiens, UniProt P35548 130-214, F161Y) (P35548 130-214 F161Y): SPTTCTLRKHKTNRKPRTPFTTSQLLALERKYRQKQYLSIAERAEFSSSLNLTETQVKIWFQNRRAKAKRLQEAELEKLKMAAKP
Chain of VAX1 (Homo sapiens, UniProt Q5SQQ9 86-172, K157R) (Q5SQQ9 86-172 K157R): as the sequence (Q5SQQ9 86-172) above, with K72R counted along it
Chain of ALX3 (O95076 139-225): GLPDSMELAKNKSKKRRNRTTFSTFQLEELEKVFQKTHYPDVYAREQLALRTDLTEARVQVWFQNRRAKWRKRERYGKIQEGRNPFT
Chain of HOXD13 (P35453 263-343 T313A): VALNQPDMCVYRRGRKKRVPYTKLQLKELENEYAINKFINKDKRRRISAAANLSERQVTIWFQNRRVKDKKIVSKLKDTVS

Take ATCAAAAT: the binding signal in the assay with MSX2 [1] was 11.2 upbm affinity estimate (log intensity, higher = more binding, comparable within an allelic series); with MSX2 [2], 11.1 upbm affinity estimate (log intensity, higher = more binding, comparable within an allelic series).
Take CAAATTCA: the binding signal with MSX2 [1] was 10.9 upbm affinity estimate (log intensity, higher = more binding, comparable within an allelic series); in the assay with MSX2 [2], 10.7 upbm affinity estimate (log intensity, higher = more binding, comparable within an allelic series).
For the sequence ATCAATCC, the binding signal was 11.1 upbm affinity estimate (log intensity, higher = more binding, comparable within an allelic series) with MSX2 [1] and 11.1 upbm affinity estimate (log intensity, higher = more binding, comparable within an allelic series) in the assay with MSX2 [2].
As to TCAACTAA, the binding signal was 11.2 upbm affinity estimate (log intensity, higher = more binding, comparable within an allelic series) with MSX2 [1] and 11 upbm affinity estimate (log intensity, higher = more binding, comparable within an allelic series) in the assay with MSX2 [2].
As to AACATAAA, the binding signal in the assay with HOXC10 was 11.3 upbm affinity estimate (log intensity, higher = more binding, comparable within an allelic series).
Take GAATAAAA: the binding signal is 11 upbm affinity estimate (log intensity, higher = more binding, comparable within an allelic series) in the assay with MSX2 [1] and 10.9 upbm affinity estimate (log intensity, higher = more binding, comparable within an allelic series) with MSX2 [2].
Take CACATAAA: the binding signal with HOXC10 was 11.3 upbm affinity estimate (log intensity, higher = more binding, comparable within an allelic series); with HOXD13, 11.6 upbm affinity estimate (log intensity, higher = more binding, comparable within an allelic series).
For the sequence ATTGCCAC, the binding signal was 11 upbm affinity estimate (log intensity, higher = more binding, comparable within an allelic series) with MSX2 [1] and 11 upbm affinity estimate (log intensity, higher = more binding, comparable within an allelic series) in the assay with MSX2 [2].
For the sequence AAAATCGT, the binding signal in the assay with MSX2 [1] was 11 upbm affinity estimate (log intensity, higher = more binding, comparable within an allelic series); with MSX2 [2], 10.9 upbm affinity estimate (log intensity, higher = more binding, comparable within an allelic series).
Turning to CTCAATCC, the binding signal was 10.8 upbm affinity estimate (log intensity, higher = more binding, comparable within an allelic series) with MSX2 [1] and 10.7 upbm affinity estimate (log intensity, higher = more binding, comparable within an allelic series) with MSX2 [2].
For the sequence AATCAGGC, the binding signal was 11.4 upbm affinity estimate (log intensity, higher = more binding, comparable within an allelic series) with MSX2 [1] and 11.2 upbm affinity estimate (log intensity, higher = more binding, comparable within an allelic series) with MSX2 [2].
Consider AACAAGAG, for which the binding signal in the assay with MSX2 [1] was 10.3 upbm affinity estimate (log intensity, higher = more binding, comparable within an allelic series).
On to CAAATAAG, for which the binding signal is 11.1 upbm affinity estimate (log intensity, higher = more binding, comparable within an allelic series) with MSX2 [1] and 10.9 upbm affinity estimate (log intensity, higher = more binding, comparable within an allelic series) with MSX2 [2].
In the case of AGATATCT, in the assay with SIX6, the binding signal was 10.8 upbm affinity estimate (log intensity, higher = more binding, comparable within an allelic series).
On to AAGAATCA, for which the binding signal with MSX2 [1] was 10.8 upbm affinity estimate (log intensity, higher = more binding, comparable within an allelic series); with MSX2 [2], 10.6 upbm affinity estimate (log intensity, higher = more binding, comparable within an allelic series).
With GTCATCTA, the binding signal is 10.5 upbm affinity estimate (log intensity, higher = more binding, comparable within an allelic series) with MSX2 [1] and 10.4 upbm affinity estimate (log intensity, higher = more binding, comparable within an allelic series) in the assay with MSX2 [2].
For the sequence ATTTTTGG, the binding signal with MSX2 [1] was 10.7 upbm affinity estimate (log intensity, higher = more binding, comparable within an allelic series); with MSX2 [2], 10.6 upbm affinity estimate (log intensity, higher = more binding, comparable within an allelic series).
On to AAACGATC, for which the binding signal was 10.9 upbm affinity estimate (log intensity, higher = more binding, comparable within an allelic series) in the assay with MSX2 [1] and 10.8 upbm affinity estimate (log intensity, higher = more binding, comparable within an allelic series) with MSX2 [2].
For GTAGTAAA, the binding signal with HOXC10 was 11.1 upbm affinity estimate (log intensity, higher = more binding, comparable within an allelic series).
GCGATATA: the binding signal is 10.6 upbm affinity estimate (log intensity, higher = more binding, comparable within an allelic series) in the assay with MSX2 [1] and 10.5 upbm affinity estimate (log intensity, higher = more binding, comparable within an allelic series) with MSX2 [2].
For GCAGTAAA, the binding signal with HOXC10 is 11.1 upbm affinity estimate (log intensity, higher = more binding, comparable within an allelic series).
For AGTCCTAA, the binding signal in the assay with MSX2 [1] is 11.4 upbm affinity estimate (log intensity, higher = more binding, comparable within an allelic series); in the assay with MSX2 [2], 11.2 upbm affinity estimate (log intensity, higher = more binding, comparable within an allelic series).
Take ATTTGTCC: the binding signal is 11.1 upbm affinity estimate (log intensity, higher = more binding, comparable within an allelic series) with MSX2 [1] and 11 upbm affinity estimate (log intensity, higher = more binding, comparable within an allelic series) with MSX2 [2].
Consider ATCATCGG, for which the binding signal in the assay with MSX2 [1] is 10.9 upbm affinity estimate (log intensity, higher = more binding, comparable within an allelic series); with MSX2 [2] it was 10.8 upbm affinity estimate (log intensity, higher = more binding, comparable within an allelic series).
Consider AACAATCC, for which the binding signal with PROP1 [3] is 7.92 upbm affinity estimate (log intensity, higher = more binding, comparable within an allelic series).
Consider TAATACTA, for which the binding signal with ALX3 is 10.2 upbm affinity estimate (log intensity, higher = more binding, comparable within an allelic series).
For the sequence AGTTAGAG, in the assay with PROP1 [3], the binding signal was 7.87 upbm affinity estimate (log intensity, higher = more binding, comparable within an allelic series).
In the case of TTACTCAA, the binding signal with PROP1 [3] is 8.57 upbm affinity estimate (log intensity, higher = more binding, comparable within an allelic series); in the assay with PROP1 [4] it was 7.91 upbm affinity estimate (log intensity, higher = more binding, comparable within an allelic series); with VAX1 [5] it was 9.78 upbm affinity estimate (log intensity, higher = more binding, comparable within an allelic series); with PROP1 [6] it was 7.39 upbm affinity estimate (log intensity, higher = more binding, comparable within an allelic series); in the assay with VAX1 [7], 9.49 upbm affinity estimate (log intensity, higher = more binding, comparable within an allelic series); with VAX1 [8], 9.35 upbm affinity estimate (log intensity, higher = more binding, comparable within an allelic series).
On to AATACTAC, for which, in the assay with PROP1 [3], the binding signal is 7.84 upbm affinity estimate (log intensity, higher = more binding, comparable within an allelic series).
In the case of CACGACGA, the binding signal with PROP1 [3] was 6.69 upbm affinity estimate (log intensity, higher = more binding, comparable within an allelic series); with PROP1 [4] it was 6.8 upbm affinity estimate (log intensity, higher = more binding, comparable within an allelic series); with PROP1 [6], 6.95 upbm affinity estimate (log intensity, higher = more binding, comparable within an allelic series).
For ATCATATA, the binding signal with PAX4 was 10.6 upbm affinity estimate (log intensity, higher = more binding, comparable within an allelic series).
In the case of AAATACAT, the binding signal with PROP1 [3] is 8.5 upbm affinity estimate (log intensity, higher = more binding, comparable within an allelic series); with PROP1 [4] it was 7.91 upbm affinity estimate (log intensity, higher = more binding, comparable within an allelic series).
With ATTATGTG, the binding signal in the assay with PAX4 is 10.9 upbm affinity estimate (log intensity, higher = more binding, comparable within an allelic series).
Take ATTGTCTC: in the assay with PROP1 [3], the binding signal is 7.7 upbm affinity estimate (log intensity, higher = more binding, comparable within an allelic series).
Consider GACGACAA, for which the binding signal with PROP1 [3] was 7.4 upbm affinity estimate (log intensity, higher = more binding, comparable within an allelic series).
As for ACACTCGA, the binding signal in the assay with NKX2-4 is 12.9 upbm affinity estimate (log intensity, higher = more binding, comparable within an allelic series).
Turning to ATAATTCG, in the assay with PAX4, the binding signal is 11 upbm affinity estimate (log intensity, higher = more binding, comparable within an allelic series).
In the case of AATAGTCC, in the assay with PROP1 [3], the binding signal was 8.13 upbm affinity estimate (log intensity, higher = more binding, comparable within an allelic series).
